# In PubChem BioAssay (NCI):
# About 83,000 compounds went through this panel and 20% of them were active in at least one assay; those are over-represented in the sample as a whole.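 Negative percent growth values reflect cell death: -40 means 40% of the cells present at the start died, and -100 means all died.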 A number with no mark means an inactive call. Calls of active or inactive are those of the source. Rule for the calls: active = growth percent below 10; inactive = the rest.
# Columns and labels:
# Experiment in all cases: NCI-60 one-dose screen, 48 h (100 = growth as untreated, 0 = no growth, -100 = all killed)
# Details in all cases: 10 µM unless noted
# [1] = test system: HCT-15 colon
# [2] = test system: HT29 colon
# [3] = test system: SNB-75 CNS
# [4] = test system: SNB-19 CNS
# [5] = test system: U251 CNS
# [6] = test system: PC-3 prostate
# [7] = test system: SK-MEL-5 melanoma
# [8] = test system: UACC-62 melanoma
# [9] = test system: LOX IMVI melanoma
# [10] = test system: SK-MEL-28 melanoma
Structure (SMILES),growth [1],growth [2],growth [3],growth [4],growth [5],growth [6] [%],growth [7],growth [8],growth [9],growth [10]
O=C(/C=C/C12c3ccccc3C(c3ccccc31)C1C(=O)NC(=O)C12)c1ccc(Br)cc1 (stereo not drawn),36.1%,20.1%,55.7%,51.3%,29.2%,29.8,67.8%,46.7%,21%,50.6%
CN1CCN(c2ccc(NC(=O)c3cncnc3Nc3ccc(OCc4cccc(F)c4)c(Cl)c3)cc2)CC1,-39.6% (active),-55.3% (active),68.3%,84.1%,47%,68.1,87.8%,48%,29.7%,81.1%
CCOC(=O)/C=C1\S/C(=N\Nc2cc(=O)[nH]c3ccccc23)N(c2ccccc2)C1=O,98.7%,113%,80.1%,100%,94.2%,95.4,104%,97%,97.2%,110%
N#Cc1ccc(O)c(C2=NCC(Cc3ccccc3)O2)c1 (stereo not drawn),21.2%,72.6%,70.6%,55.6%,23.8%,35.3,35.5%,42%,32.6%,80.2%
CCOC(=O)c1cnc2c(N=Nc3ccc(OC)cc3)c(N)nn2c1N,102%,99.3%,106%,98.6%,105%,98.7,96.2%,97.3%,110%,114%
O=C(Nc1cc(Cl)ccc1O)c1cccc(Nc2ccnc(C(F)(F)F)c2)c1,42.9%,87.4%,61.4%,44%,43.2%,28.2,4.5% (active),15.5%,38.5%,88.1%
CCN1CCN(CC(=O)Nc2ccc(-c3cn4c(n3)sc3cc(Oc5ccnc(C(=O)NC)c5)ccc34)cc2)CC1,77.3%,-21.8% (active),82.9%,98.6%,64.8%,65.8,88.3%,66.9%,-80.4% (active),74.6%
O=C1/C(=C\c2cccc3nccnc23)SC(=S)N1CCc1ccc(O)cc1,101%,116%,89%,94.4%,107%,84,95%,76.4%,94.5%,99.5%
OCCNCCNC(Cc1ccc(Cl)cc1)c1ccccc1 (stereo not drawn),93.3%,59.9%,72.8%,96.9%,94.2%,55.3,95.2%,59.7%,83.8%,81.5%
COc1ccc(/C(C)=C(/c2ccc(OCCCN(C)C)cc2)c2ccc(OC(=O)c3ccccc3)cc2)cc1,63%,9.02% (active),105%,94.8%,68.2%,73.4,85.7%,88.7%,-2.62% (active),85.2%
Cc1ccc2c(-c3nnc(N)s3)cc(=O)oc2c1C,96.9%,106%,92.6%,104%,99.7%,97.1,101%,94.8%,101%,102%
CSC(SC)=C(C#N)c1nc2ccccc2s1,61.8%,97.2%,74.3%,66.9%,76.5%,30,27.9%,9.44% (active),84.1%,38.8%
CCO/C=N/C1=C(C#N)C(c2ccc(F)cc2)c2sc3c(F)cccc3c2O1 (stereo not drawn),26%,56.8%,13.4%,33.2%,26.6%,47.9,35.5%,15.2%,36%,60.4%
N#C/C(=C\c1cn(Cc2ccccc2)c2ccccc12)C(=O)Nc1ncc(Cc2ccccc2Cl)s1,35.7%,28.2%,-12.7% (active),72.4%,-9.08% (active),40.6,57.6%,-40.4% (active),,29.9%
O=C(/C=C/c1ccc(Oc2ccc(Br)cc2)cc1)c1ccc(Br)cc1,98.5%,100%,90.7%,97.6%,95%,100,102%,91.4%,,105%
CN1CCN(CCOc2ccc(-c3cnc4c(-c5cccc(F)c5F)cnn4c3)cc2)CC1,-8.62% (active),-46.1% (active),115%,8.04% (active),-32.4% (active),90.5,-32.4% (active),-36.1% (active),-95.8% (active),-18.7% (active)
